The text below walks through data of PubChem BioAssay (Tox21).

Inconclusive results are not listed. A number with no mark means an inactive call. Activity calls are given as the source filed them. Unless noted, calls come from the whole dose curve; as a rule, active = well fitted curve in the direction sought with a large enough effect in the repeat runs; inconclusive = weak or mixed curves; inactive = no such curve, though single readings can be large; an effect the other way counts as inactive or inconclusive.

Assay [1] is described as follows: qHTS assay to identify aromatase inhibitors - cell viability counter screen (AID 743084).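 Note: cells stimulated with testosterone during compound exposure; nearly all actives have a fitted effect of over 55% in size.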 Note: potency is the fitted concentration of half-maximal effect. Background: qHTS replaces the single test concentration by a dilution series.
Assay [2] has as its target Aryl hydrocarbon receptor (Homo sapiens) (UniProt P35869). Put plainly: qHTS assay to identify small molecule that activate the aryl hydrocarbon receptor (AhR) signaling pathway (AID 743085).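 For activation: HG2L7.5c1 human HepG2 liver cells with stably integrated DRE-driven firefly reporter; series mostly up to about 70 µM.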 Note: nearly all actives have a fitted effect of over 15% in size. Note: potency is the fitted concentration of half-maximal effect. Put shortly: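 Cell line HG2L7.5c1 (human hepatoma, 20× DRE-luc). Plated, 5 h 37C, compound/DMSO added, 24 h 37C. CellTiter-Fluor 30 min 37C → fluorescence; then ONE-Glo 30 min RT → luminescence.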

The nature of assay [3]: qHTS assay to identify small molecule that activate the aryl hydrocarbon receptor (AhR) signaling pathway - cell viability counter screen (AID 743086). Note: nearly all actives have a fitted effect of over 45% in size. Note: potency is the fitted concentration of half-maximal effect. Put shortly:
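HepG2-AhR-luc (HG2L7.5c1) cells, 4000/well, treated 24 h at 37 C with compound; viability measured as CellTiter-Fluor fluorescence after 30 min in the same wells as the luciferase read.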

Assay [4] in a line: qHTS assay to identify small molecule phospholipidosis (PLD) inducers (AID 1259344; active = well fitted curve in the direction sought with a large enough effect; an effect the other way counts as inactive or inconclusive). In outline: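 Image-based: LipidTOX Red pit count/intensity per well and per cell; HepG2, 24 h compound at 37 C, PFA fixation, Hoechst counterstain.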
The target of assay [5] is Nuclear receptor subfamily 1 group I member 2 (Rattus norvegicus) (UniProt Q9R1A7). The assay can be described thus: Rat pregnane X receptor (rPXR) activation by small molecules, qHTS assay (AID 1346983). Note: nearly all actives have a fitted effect of over 20% in size. Note: potency is the fitted concentration of half-maximal effect. The settings on record: rPXR luciferase reporter cells, One-Glo luminescence, 24 h; max activation: hits give high values. In outline:
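Cell-based rPXR activation assay: rPXR cells, 2,000 per well, rested 5hr at 37 C, then exposed to compounds in DMSO for 24 hr at 37 C. Luciferase activity read by One-Glo luminescence after 30 min at room temperature.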

The target in assay [6] is Nuclear receptor subfamily 1 group I member 2 (Homo sapiens) (UniProt O75469). Put plainly: CYP3A4 induction through human pregnane X receptor (PXR) by small molecules, qHTS assay (AID 1346984). Note: nearly all actives have a fitted effect of over 40% in size. Note: potency is the fitted concentration of half-maximal effect. In outline:
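Quantitative HTS in DPX-2 cells, i.e. HepG2 transfected with PXR response element and CYP3A4-promoter luciferase. Compounds in DMSO incubated 24hr at 37C; then P450-Glo CYP3A4 substrate, 3uM final, 3hr; One-Glo luminescence.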

The target is the same in assay [7]. Put plainly: Human pregnane X receptor (PXR) activation by small molecules, qHTS assay (AID 1346985). Note: nearly all actives have a fitted effect of over 40% in size. Note: potency is the fitted concentration of half-maximal effect. Put shortly:
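DPX-2 cells (HepG2 co-transfected with a PXR response element and a CYP3A4-promoter luciferase construct) were seeded at 2,000 per well, rested 5 hr at 37C, then exposed to DMSO-dissolved compounds for 24 hr. Activation was read as luciferase luminescence.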

The target in assay [8] is Peroxisome proliferator-activated receptor gamma (Homo sapiens) (UniProt P37231). Put plainly: qHTS assay to identify small molecule agonists of the peroxisome proliferator-activated receptor gamma (PPARg) signaling pathway (AID 743094; active = well fitted activation curve with a large enough effect in the signal ratio in the repeat runs, not every such curve was filed as active; the % refers to the signal ratio). In outline:
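Cells from the PPARg UAS-bla HEK293H line are plated and incubated 5 h at 37C. Compounds in DMSO are pinned in and left 17 h at 37C. LiveBLAzer B/G substrate is then added for 1 h at room temperature before fluorescence is measured.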
% is set by controls: 0 for no effect and ±100 for the full control effect.

Sequence of Peroxisome proliferator-activated receptor gamma (Homo sapiens) (P37231 whole entry, looked up): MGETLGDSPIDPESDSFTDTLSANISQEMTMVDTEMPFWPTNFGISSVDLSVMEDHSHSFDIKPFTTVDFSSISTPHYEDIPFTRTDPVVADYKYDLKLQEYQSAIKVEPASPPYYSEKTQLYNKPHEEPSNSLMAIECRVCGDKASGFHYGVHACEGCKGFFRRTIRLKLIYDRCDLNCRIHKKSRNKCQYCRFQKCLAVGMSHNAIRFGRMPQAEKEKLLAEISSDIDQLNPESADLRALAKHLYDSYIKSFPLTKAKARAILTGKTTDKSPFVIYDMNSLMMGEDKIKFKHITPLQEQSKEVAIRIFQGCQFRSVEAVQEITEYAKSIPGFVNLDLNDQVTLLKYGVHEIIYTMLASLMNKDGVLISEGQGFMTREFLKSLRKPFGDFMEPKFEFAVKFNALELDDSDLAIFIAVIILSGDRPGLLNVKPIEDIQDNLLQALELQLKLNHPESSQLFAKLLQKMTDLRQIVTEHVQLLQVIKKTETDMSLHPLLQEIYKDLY
Sequence of Aryl hydrocarbon receptor (Homo sapiens) (P35869 whole entry, looked up): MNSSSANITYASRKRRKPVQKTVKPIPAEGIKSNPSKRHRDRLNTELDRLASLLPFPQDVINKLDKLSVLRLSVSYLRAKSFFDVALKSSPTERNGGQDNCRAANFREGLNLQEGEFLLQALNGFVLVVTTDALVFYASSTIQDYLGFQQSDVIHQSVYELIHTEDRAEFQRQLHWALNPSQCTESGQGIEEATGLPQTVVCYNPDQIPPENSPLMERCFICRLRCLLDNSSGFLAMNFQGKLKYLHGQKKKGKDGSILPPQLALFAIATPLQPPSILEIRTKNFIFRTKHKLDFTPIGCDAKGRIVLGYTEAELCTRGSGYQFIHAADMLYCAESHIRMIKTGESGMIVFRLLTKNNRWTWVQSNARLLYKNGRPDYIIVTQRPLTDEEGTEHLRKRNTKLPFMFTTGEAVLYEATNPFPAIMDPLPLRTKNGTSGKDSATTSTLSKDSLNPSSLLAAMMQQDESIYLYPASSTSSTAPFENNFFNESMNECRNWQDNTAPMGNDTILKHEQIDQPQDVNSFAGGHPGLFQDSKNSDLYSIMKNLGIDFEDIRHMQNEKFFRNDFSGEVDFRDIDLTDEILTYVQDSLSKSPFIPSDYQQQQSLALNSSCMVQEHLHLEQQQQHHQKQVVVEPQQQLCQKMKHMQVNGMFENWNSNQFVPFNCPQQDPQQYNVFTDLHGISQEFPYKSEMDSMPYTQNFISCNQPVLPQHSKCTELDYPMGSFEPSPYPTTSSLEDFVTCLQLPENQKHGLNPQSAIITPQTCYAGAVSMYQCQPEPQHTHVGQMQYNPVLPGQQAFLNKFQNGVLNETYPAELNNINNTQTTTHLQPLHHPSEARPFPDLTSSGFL
Sequence of Nuclear receptor subfamily 1 group I member 2 (Rattus norvegicus) (Q9R1A7 whole entry, looked up): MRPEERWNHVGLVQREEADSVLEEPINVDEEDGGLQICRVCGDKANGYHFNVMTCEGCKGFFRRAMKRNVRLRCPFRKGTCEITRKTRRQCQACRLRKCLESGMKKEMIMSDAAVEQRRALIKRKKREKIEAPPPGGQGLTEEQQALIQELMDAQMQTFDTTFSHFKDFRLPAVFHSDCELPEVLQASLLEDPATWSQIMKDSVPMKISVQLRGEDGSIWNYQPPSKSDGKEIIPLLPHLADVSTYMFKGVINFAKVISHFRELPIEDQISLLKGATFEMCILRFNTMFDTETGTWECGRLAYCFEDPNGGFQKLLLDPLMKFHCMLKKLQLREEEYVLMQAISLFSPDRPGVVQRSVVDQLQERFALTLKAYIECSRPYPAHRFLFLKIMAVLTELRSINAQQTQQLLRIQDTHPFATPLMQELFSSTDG

`C=CC[C@@H]1/C=C(\C)C[C@H](C)C[C@H](OC)[C@H]2O[C@@](O)(C(=O)C(=O)N3CCCC[C@H]3C(=O)O[C@H](/C(C)=C/[C@@H]3CC[C@@H](O)[C@H](OC)C3)[C@H](C)[C@@H](O)CC1=O)[C@H](C)C[C@@H]2OC`: the Potency entry in assay [1], in assay [2], in assay [3], in assay [4], in assay [6] and in assay [7] was “inactive” each time. In addition, the max activation in assay [5] was -13.2%.
Consider `OCC(S)CS` (centres undefined), for which the Potency result in assay [1], in assay [2], in assay [3], in assay [4], in assay [6] and in assay [7] was “inactive” each time. Also, the max activation in assay [5] is -4.08%.
Turning to `COc1ccc(C[C@H](N)C(=O)N[C@H]2[C@@H](O)[C@H](n3cnc4c(N(C)C)ncnc43)O[C@@H]2CO)cc1`, the values for the Potency in assay [1] and in assay [3] were 9.44 µM (active) and 3.76 µM (active), respectively. Further, the Potency result in assay [2], in assay [4], in assay [6] and in assay [7] was “inactive” each time. Further, the max activation in assay [5] was -3.7%.
On to `O=[N+]([O-])c1c(Cl)cccc1-c1c[nH]cc1Cl`, for which the Potency result in assay [4] is “inactive”. For the same molecule, in assay [5], the max activation is 9.62%. Further, the Potency was 11.2 µM (active) in assay [6] and 14.1 µM (active) in assay [7].
Take `CC[C@H](C)[C@H]1O[C@]2(CC[C@@H]1C)C[C@@H]1C[C@@H](C/C=C(\C)[C@@H](O[C@H]3C[C@H](OC)[C@@H](O[C@H]4C[C@H](OC)[C@@H](O)[C@H](C)O4)[C@H](C)O3)[C@@H](C)/C=C/C=C3\CO[C@@H]4[C@H](O)C(C)=C[C@@H](C(=O)O1)[C@]34O)O2`: the Potency result in assay [1], in assay [2], in assay [4], in assay [6] and in assay [7] was “inactive” in each case. The max activation in assay [5] was -15.7%.
On to `CCC(=O)O[C@@H]1CC(=O)O[C@H](C)C/C=C/C=C/[C@H](O)[C@H](C)C[C@H](CC=O)[C@H](O[C@@H]2O[C@H](C)[C@@H](O[C@H]3C[C@@](C)(O)[C@@H](OC(=O)CC)[C@H](C)O3)[C@H](N(C)C)[C@H]2O)[C@H]1OC`, for which the Potency result in assay [1], in assay [2], in assay [3], in assay [4], in assay [6] and in assay [7] was “inactive” each time. The max activation in assay [5] is -4.74%.
As to `OCC(O)CO`, in assay [4], the Potency entry is “inactive”. Besides, the max activation in assay [5] was -5.18%.
Consider `CC(=O)Oc1cc(C)c(OC(C)=O)c2ccccc12`, for which the Potency result in assay [1], in assay [3], in assay [4] and in assay [7] was “inactive” throughout. Also, the Potency in assay [2] is 29.8 µM (active); in assay [6] it was 12.6 µM (active). For the same molecule, the max activation in assay [5] is 0.757%.
For the molecule `NC(=S)N=Nc1ccc(NN=C(N)N)cc1`, the Potency is 23.7 µM (active) in assay [1], 11.9 µM (active) in assay [2] and 29.8 µM (active) in assay [3]. In addition, the Potency entry in assay [4], in assay [6] and in assay [7] was “inactive” throughout. The max activation in assay [5] is -0.862%.
For the molecule `COc1ccc(C(=O)CCC(=O)O)c2ccccc12`, the Potency entry in assay [1], in assay [2], in assay [3], in assay [4], in assay [6] and in assay [7] was “inactive” in each case. Moreover, in assay [5], the max activation was -4.04%.
On to `[O]=[Bi][O][Bi]=[O]`, for which the Potency result in assay [1], in assay [2], in assay [3], in assay [4], in assay [6] and in assay [7] was “inactive” throughout. For the same molecule, in assay [5], the max activation was -2.85%.
For the molecule `O=C(COc1ccc(Cl)cc1)OCCNC12CC3CC(CC(C3)C1)C2`, the Potency result in assay [1], in assay [2], in assay [3], in assay [8], in assay [4] and in assay [6] was “inactive” throughout. The Potency entry in assay [7] is “inactive”. Moreover, in assay [5], the max activation was -5.06%.
With `O=C(NNCNNC(=O)c1ccncc1)c1ccncc1`, the Potency result in assay [1], in assay [3], in assay [8], in assay [4], in assay [6] and in assay [7] was “inactive” each time. Moreover, in assay [2], the Potency is 4.73 µM (active). Also, the max activation in assay [5] was -3.41%.
Regarding `N#CC(c1ccc(Cl)cc1)c1c(Cl)cc(-n2ncc(=O)[nH]c2=O)cc1Cl` (centres undefined), the Potency entry in assay [1], in assay [2], in assay [3], in assay [4], in assay [6] and in assay [7] was “inactive” in each case. For the same molecule, in assay [5], the max activation was 12.6%.
On to `Cc1ccccc1`, for which the Potency result in assay [4] is “inactive”. Further, the max activation in assay [5] is -3.48%.
As to `CCN1C(=O)NC(c2ccccc2)C1=O` (centres undefined), the Potency result in assay [1], in assay [2], in assay [4], in assay [6] and in assay [7] was “inactive” throughout. Moreover, the max activation in assay [5] was 7.71%.
With `CCCC1C(=O)N2C(N(C)C)=Nc3ccc(C)cc3N2C1=O` (centres undefined), the Potency result in assay [1], in assay [4], in assay [6] and in assay [7] was “inactive” each time. Further, in assay [5], the max activation was 5.29%.
Regarding `C[C@@H]1CCC2[C@@H](C)[C@@H](O)O[C@@H]3O[C@@]4(C)CC[C@@H]1[C@@]23OO4` (some centres undefined), the Potency entry in assay [4], in assay [6] and in assay [7] was “inactive” each time. Further, the max activation in assay [5] is -10.7%.
Take `O=C1N=C2SCCN2C(=O)C1Cc1ccc(Cl)cc1` (centres undefined): the Potency result in assay [4], in assay [6] and in assay [7] was “inactive” in each case. In assay [5], the max activation was -2.07%.
Take `CC[C@@H](C(=O)O)[C@@H]1O[C@@H]([C@@H](C)[C@H](O)[C@H](C)C(=O)[C@H](CC)[C@H]2O[C@]3(C=C[C@@H](O)[C@]4(CC[C@@](C)([C@H]5CC[C@](O)(CC)[C@H](C)O5)O4)O3)[C@H](C)C[C@@H]2C)[C@@H](C)C[C@@H]1C`: the Potency entry in assay [1], in assay [2], in assay [3], in assay [4], in assay [6] and in assay [7] was “inactive” in each case. Moreover, the max activation in assay [5] is -17.2%.
Regarding `C[C@@](Cc1ccc(O)c(O)c1)(NN)C(=O)O`, the Potency result in assay [1], in assay [2], in assay [3], in assay [8], in assay [4] and in assay [6] was “inactive” in each case. Besides, the Potency entry in assay [7] is “inactive”. Also, the max activation in assay [5] was -6.63%.
Regarding `O=C(O)C1CCCN1` (centres undefined), the Potency result in assay [1], in assay [2], in assay [3], in assay [4], in assay [6] and in assay [7] was “inactive” each time. Moreover, the max activation in assay [5] was -0.193%.
As to `CC[C@@]1(O)C(=O)OCc2c1cc1n(c2=O)Cc2cc3c([N+](=O)[O-])cccc3nc2-1`, the Potency entry in assay [4], in assay [6] and in assay [7] was “inactive” throughout. Further, in assay [5], the Potency is 6.31 µM (active).
Regarding `CCOC(=O)c1cc(-c2ccccc2)nc2ccc(C)cc12`, the Potency entry in assay [1], in assay [2], in assay [3], in assay [4], in assay [6] and in assay [7] was “inactive” in each case. In addition, in assay [5], the max activation is -2.37%.
Turning to `CNC(C)[C@@H]1CC[C@@H](N)[C@@H](O[C@H]2[C@H](O)[C@@H](O[C@H]3OC[C@](C)(O)[C@H](NC)[C@H]3O)[C@H](N)C[C@@H]2N)O1` (some centres undefined), the Potency entry in assay [4], in assay [6] and in assay [7] was “inactive” each time. In assay [5], the max activation was -0.0148%.
